Among the test systems are HCT-15 colon; HT29 colon; SNB-75 CNS; SNB-19 CNS; U251 CNS; PC-3 prostate; SK-MEL-5 melanoma; UACC-62 melanoma; LOX IMVI melanoma; SK-MEL-28 melanoma; SK-MEL-2 melanoma; EKVX NSCLC; SN12C renal; UO-31 renal; TK-10 renal; ACHN renal; CAKI-1 renal; A498 renal; CCRF-CEM leukemia; MOLT-4 leukemia.
Common to all, as to assay: NCI-60 one-dose screen, 48 h (100 = growth as untreated, 0 = no growth, -100 = all killed)
Common to all, as to conditions: 10 µM unless noted

The panel holds about 83,000 compounds, 20% with a hit somewhere; the sample as a whole holds those more often.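 Growth was measured after 48 h exposure to one concentration of compound in 96-well plates. Values under 10 count as active.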 A number with no mark means an inactive call. Active and inactive are the calls of the source.

`CC1(C)CC(=O)c2c(ccc(C(=O)C[C@H](N)CO)c2N)O1`: the growth in the assay on HCT-15 colon was 4.43% (active); with HT29 colon it was 2.53% (active); in the assay on SNB-75 CNS, 75.9%; with SNB-19 CNS, 34.7%; with U251 CNS, 14.8%; in the assay with PC-3 prostate it was 45.3%. In addition, the growth is 47.2% in the assay with SK-MEL-5 melanoma; 11% in the assay with UACC-62 melanoma; -61.7% (active) with LOX IMVI melanoma; 38% in the assay with SK-MEL-28 melanoma; 36.8% with SK-MEL-2 melanoma; 80% in the assay on EKVX NSCLC. The growth in the assay on SN12C renal is 32.6%; in the assay on UO-31 renal it was 43.4%; in the assay on TK-10 renal, 79.4%; with ACHN renal, 46.2%; in the assay with CAKI-1 renal it was 20.3%; with A498 renal, -16.8% (active). Further, the values for the growth in the assay on CCRF-CEM leukemia and in the assay with MOLT-4 leukemia were 17.7% and 38.5%, respectively.

Take `C=C(C)[C@@H]1CC[C@@]2(C(=O)O)CC[C@]3(C)C(CCC4[C@@]5(C)CCC(OS(=O)(=O)c6ccccc6)C(C)(C)C5CC[C@]43C)C12` (stereo not given in full): the growth was 39.7% in the assay on HCT-15 colon; 58.4% with HT29 colon; 86.1% in the assay with SNB-75 CNS; 83.6% in the assay on SNB-19 CNS; 41.5% with U251 CNS; 44.4% in the assay on PC-3 prostate. The growth was 35.6% in the assay with SK-MEL-5 melanoma; 47.5% in the assay on UACC-62 melanoma; 53.8% in the assay on LOX IMVI melanoma; 86% in the assay with SK-MEL-28 melanoma; 70.3% in the assay on SK-MEL-2 melanoma; 25.4% in the assay on EKVX NSCLC. Also, the growth in the assay with SN12C renal was 62.2%; with UO-31 renal it was 48.5%; in the assay with TK-10 renal it was 59.8%; in the assay on ACHN renal, 49.7%; with CAKI-1 renal it was -15.5% (active); in the assay with A498 renal it was 84.2%. In addition, the values for the growth in the assay on CCRF-CEM leukemia and in the assay on MOLT-4 leukemia were 62.4% and 51.7%, respectively.

As for `C#C[C@]1(O)CC[C@H]2[C@@H]3CC=C4c5sc(N=C(N)N)nc5CC[C@]4(C)[C@H]3CC[C@@]21C`, the growth was -60.8% (active) in the assay with HCT-15 colon; -0.997% (active) with HT29 colon; -60.5% (active) in the assay with SNB-75 CNS; 18.9% in the assay with SNB-19 CNS; -14.9% (active) in the assay with U251 CNS; 0.258% (active) with PC-3 prostate. Besides, the growth is -94.9% (active) in the assay on SK-MEL-5 melanoma; -51.7% (active) with UACC-62 melanoma; -64.4% (active) in the assay on LOX IMVI melanoma; -68.8% (active) in the assay on SK-MEL-28 melanoma; -13.4% (active) in the assay on SK-MEL-2 melanoma; 12.7% in the assay with EKVX NSCLC. In addition, the growth in the assay on SN12C renal was -56% (active); with UO-31 renal, -77.7% (active); in the assay with TK-10 renal, 13.4%; with ACHN renal, -6.84% (active); with CAKI-1 renal it was -19.9% (active); in the assay with A498 renal it was -90.8% (active). The growth is 4.5% (active) with CCRF-CEM leukemia and -8.43% (active) with MOLT-4 leukemia.

On to `CCN1CCN(c2ccc(Nc3cc(-c4cccnc4Nc4c(Cl)c(OC)cc(OC)c4Cl)ncn3)cc2)CC1`, for which the growth is 63.3% in the assay on HCT-15 colon; 31.9% in the assay with HT29 colon; 42.8% with SNB-75 CNS; 81% in the assay with SNB-19 CNS; 71.6% with U251 CNS; 55.3% in the assay on PC-3 prostate. Moreover, the growth in the assay on SK-MEL-5 melanoma was 74%; in the assay with UACC-62 melanoma, 85.9%; in the assay with LOX IMVI melanoma, 44.7%; in the assay on SK-MEL-28 melanoma, 100%; with SK-MEL-2 melanoma it was 74.9%; in the assay with EKVX NSCLC, 87.4%. Also, the growth is 56.6% with SN12C renal; 52.8% in the assay on UO-31 renal; 68.1% in the assay on TK-10 renal; 42.6% with ACHN renal; 48.5% in the assay on CAKI-1 renal; 21.8% with A498 renal. Also, the growth is 31.6% with CCRF-CEM leukemia and 9.51% (active) in the assay with MOLT-4 leukemia.

Take `CC(C)OC(=O)OCOP(=O)(OCOC(=O)OC(C)C)C1CCCN(O)C1=O` (stereo not given): the growth in the assay on HCT-15 colon was 33.4%; in the assay on HT29 colon it was 5.87% (active); with SNB-75 CNS it was 57.6%; with SNB-19 CNS it was 21.5%; with U251 CNS, 15.2%; with PC-3 prostate, 60.5%. Moreover, the growth was 30.9% in the assay on SK-MEL-5 melanoma; 23.6% with UACC-62 melanoma; 39% in the assay on LOX IMVI melanoma; 15.2% with SK-MEL-28 melanoma; 28.5% with SK-MEL-2 melanoma; 47.8% with EKVX NSCLC. Moreover, the growth is 5.75% (active) in the assay on SN12C renal; 9.98% (active) in the assay on UO-31 renal; 2.39% (active) in the assay on TK-10 renal; 26.9% with ACHN renal; 25.1% in the assay with CAKI-1 renal; 1.16% (active) in the assay on A498 renal. Moreover, the growth with CCRF-CEM leukemia is 10%; with MOLT-4 leukemia it was 22.5%.

For `Cc1cc(C(c2ccccc2)c2ccccc2)ccc1NS(=O)(=O)c1ccccc1`, the growth with HCT-15 colon was 96.3%; in the assay with HT29 colon, 89.3%; with SNB-75 CNS, 95.4%; in the assay on SNB-19 CNS it was 101%; in the assay with U251 CNS, 94.6%; with PC-3 prostate it was 83.6%. The growth in the assay on SK-MEL-5 melanoma was 94.8%; in the assay with UACC-62 melanoma, 85.2%; in the assay on LOX IMVI melanoma, 87.7%; in the assay on SK-MEL-28 melanoma it was 112%; in the assay with SK-MEL-2 melanoma it was 104%; in the assay on EKVX NSCLC it was 83.5%. Moreover, the growth with SN12C renal was 95.3%; in the assay with UO-31 renal it was 82.3%; in the assay with TK-10 renal it was 123%; with ACHN renal, 106%; with CAKI-1 renal it was 89.3%; in the assay with A498 renal it was 102%. Further, the growth with CCRF-CEM leukemia is 82.4%; with MOLT-4 leukemia it was 59.7%.

`CN1CCN(C2=C(Cl)C(=O)c3ccccc3C2=O)CC1`: the growth in the assay on HCT-15 colon was 33%; in the assay on HT29 colon, 66.7%; in the assay on SNB-75 CNS, 90.9%; with SNB-19 CNS it was 93.1%; with U251 CNS, 87%; in the assay with PC-3 prostate it was 60.5%. Further, the growth was 26.8% in the assay on SK-MEL-5 melanoma; 32.9% with UACC-62 melanoma; 11.4% in the assay with LOX IMVI melanoma; 73.8% in the assay on SK-MEL-28 melanoma; 45.8% in the assay on SK-MEL-2 melanoma; 89.3% with EKVX NSCLC. Also, the growth in the assay with SN12C renal is 79.1%; in the assay on UO-31 renal it was 75.4%; in the assay on TK-10 renal it was 93.5%; in the assay on ACHN renal, 82.9%; in the assay on CAKI-1 renal it was 77%; in the assay with A498 renal, 88.6%. Also, the growth was 75.5% in the assay with CCRF-CEM leukemia and 79.7% in the assay with MOLT-4 leukemia.

As to `CC(C)OC(=O)NNC(=O)c1ccncc1`, the growth is 101% in the assay on HCT-15 colon; 110% in the assay on HT29 colon; 91% in the assay with SNB-75 CNS; 105% in the assay with SNB-19 CNS; 98.1% with U251 CNS; 104% in the assay with PC-3 prostate. For the same compound, the growth in the assay with SK-MEL-5 melanoma was 114%; with UACC-62 melanoma, 94%; in the assay with LOX IMVI melanoma it was 101%; in the assay with SK-MEL-28 melanoma, 110%; with SK-MEL-2 melanoma, 84.4%; with EKVX NSCLC, 106%. Also, the growth in the assay with SN12C renal was 100%; in the assay with UO-31 renal, 77.8%; with TK-10 renal it was 103%; in the assay on ACHN renal, 96%; in the assay with CAKI-1 renal it was 94.4%; with A498 renal it was 119%. Moreover, the figures for the growth in the assay with CCRF-CEM leukemia and in the assay with MOLT-4 leukemia were 132% and 102%, respectively.

These data come from PubChem BioAssay (NCI).
